The supplement of paper PMC10681739

Molecular target: RUNX1 (UniProt Q01196)
Assay: RUNX1 binding intensity (PBM fluorescence), RUNX1 alone (arbitrary fluorescence units); higher = stronger binding
Settings: RUNX1 concentration 2 nM; ETS1 concentration 0 nM
Protocol: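 Cooperative gcPBM on 36-bp genomic probes with neighbouring ETS1 and RUNX1 sites. Recombinant human RUNX1 (2 nM) was incubated alone or with ETS1 (25 nM) and detected with anti-RUNX1 antibody plus Alexa488 secondary. Values are medians over 4 replicate spots; the RUNX1+ETS1 data were normalised to the RUNX1-only data. The probes sit in constant array flanks that are not printed.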
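Note: Full-length recombinant human RUNX1 bound to double-stranded 36-bp genomic probes on a high-density microarray, scored as Alexa488 fluorescence per spot via anti-RUNX1 antibody, median of four replicate spots.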

Sequence of RUNX1 (Q01196 whole entry): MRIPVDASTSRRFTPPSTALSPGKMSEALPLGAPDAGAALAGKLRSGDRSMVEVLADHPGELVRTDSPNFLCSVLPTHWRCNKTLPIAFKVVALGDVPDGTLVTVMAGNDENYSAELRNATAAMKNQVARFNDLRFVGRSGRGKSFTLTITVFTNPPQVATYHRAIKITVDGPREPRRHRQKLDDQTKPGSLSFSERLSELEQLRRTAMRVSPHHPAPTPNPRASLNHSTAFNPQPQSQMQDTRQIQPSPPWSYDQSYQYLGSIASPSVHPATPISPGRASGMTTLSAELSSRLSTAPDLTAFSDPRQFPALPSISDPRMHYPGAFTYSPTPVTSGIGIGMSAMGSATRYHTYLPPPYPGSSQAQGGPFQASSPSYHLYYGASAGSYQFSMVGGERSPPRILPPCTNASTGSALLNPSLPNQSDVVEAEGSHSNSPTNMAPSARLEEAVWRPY

Row | Sequence | RUNX1 binding intensity
1 | GGACCCAGCAGAGGATGTGGTTACAGGGCCATGATA | 836
2 | GCGCGGCGCGACCGGACGCTGCGGGCGGGGAAGAGG | 734
3 | GGACTGCGTTTCCGGACACTGCGGGTGCCGGTAGCC | 671
4 | TGCTTTTCAGGTGCAGGAAGTGGTTTGCCTTTGCCC | 788
5 | TACCCCGCCGGAAGCCCCCTGCTCTGTGGGAACCGG | 894
6 | AGGGAACAGGAAATGCAAAAAACCACAAGGGACAAG | 2050
7 | ACAGATCCAAGGAAGCATATCCCGCAAGCAACTGTT | 797
8 | TGGGGCCCGGAAGCGCTGGCGCCTTGCGGCCAGAAG | 707
9 | ACCTGAGCAGGAAGTAGCTGAGGTCGCGGTGCAGCA | 730
10 | AGCGCCCCATCCCGCGGATGTGGTAAAGCTTCGCGC | 788
11 | CTCTTCCTGCCTGTCCGTGGCTGGTGTGGTTTGCGT | 958
12 | GAATGGCGGATGTGGCTGGGGAGAGAAAGCCGCAGA | 836
13 | CCCACCCGGAAATGAGCCAACAGTGGTTTCGCCCCG | 782
14 | CTGCAGATGCATTTCCTTTTTGTGGTAGCAAGCGTG | 805
15 | GCTCCTCCCGGATATAAAGCCCCAAACCACGCCACT | 1140
16 | ACTTACTTCCCGACGTCACAGCCACCGAAACCACAG | 1410
17 | CATTGATCAAAGACAGGATGTGGTAACAGGCAGTTA | 760
18 | CTAACCCTTCTCTTCCTGCAAAAACCACAACAAAGG | 2250
19 | CCGCCGCGCGCCGGATGCTAAGACCGCGATTTCCCC | 781
20 | CAGGCAGGATGTTGACTCAGCTGCCAAGTGGTTTTG | 719

Row | Sequence | RUNX1 binding intensity
21 | TTCTTCCCCCTTCCGGTCGCTGAGTGGTTGAGGCCG | 898
22 | CCTGGGGGGCCGGAAGCCCCGCTGCGGCCCCAGCCC | 737
23 | AGCTCAATTTCCTGGCGTGTAACATGGCCACAAGGG | 830
24 | AATGGGCTTGGTTTCCTGTGGGTTTGTAGCTTTGTA | 899
25 | AATCCCGGAAACGCGGATTCAGCGGAGCGCGGTGAC | 735
26 | GCCACCTCTTCCTGTGTTGCAAACCACAGGTCCACC | 1600
27 | CTCTTTCACAAAGGAAATGGAAACCACAAAGAGGAC | 1820
28 | CCGGCAGGAAGTTAGCATGGGCGGACCACACGGGGG | 1470
29 | GGATGAACAGGAAGCTAAAGTAAATACCACAGTGAC | 764
30 | GACCAATGTAAACAAGGATGTGGGTTCTCCGGCCAC | 785
31 | TGGCATTCTCCTTCCTGTCTCCTAACCACAGCCCAC | 2110
32 | CACTCCCCGAATCCGGTCTGCGGCGCGCTCGGGGCC | 774
33 | GCGGGCGGAAGTGCCGAGGTTGTACCGCGGCGCTGG | 714
34 | GTTCTCCACATCCTGTTCCGTAGCTGTGGTGCACCG | 3060
35 | GGGGCTCCGCAGGAAGTAGGGCTCCCACAACTTTGC | 664
36 | TATCACATCCTGCCGGACAAAAAGGCCAAACCACCT | 919
37 | CTGCCCAGCCACTTCCTGCCCAACCACAGACTGACA | 1420
38 | CTTCTACTTCCTGCCCCGCCCCCAGCTGTGGTCACA | 1490
39 | AGCTCCCCTCCCCGGAAACTTGACCACCTAGCCCAG | 875
40 | CTGAGCCGGATGTTACTGGTTAGTGGTTTTCTTTAT | 917
